Screening data (PubChem)
A selection: hits, their analogues and other compounds. The true share with any hit is near 1.8%.
ARNT TACC3 PPI: disruptors of ARNT/TACC3 protein interaction, primary screen, biochemical, AlphaScreen, single concentration | Transforming acidic coiled-coil-containing protein 3 (Homo sapiens), Q9Y6A5 | AlphaScreen His-ARNT PAS-B/GST-TACC3 binding, luminescence; TACC3 fragment carries E629A point mutation | inhibition, % at 9.99 µM | 390,000 tested, 0.66% active;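 active = mean inhibition of replicates at least 50% and at least half of replicates each reaching 50%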;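 note: 0% = complete ARNT plus TACC3 wells and 100% = ARNT alone without TACC3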
GSIS activator: GLuc luminescence reporter in INS-1E cells, primary screen for activators of glucose-dependent secretion of insulin; INS-1E GLuc reporter insulin secretion, 2-3 h; activation, % at 16.6 µM; 370,000 tested, 0.61% active;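 active = lowest replicate activation of at least 40%, so every replicate reaches that level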;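 note: 0% = median of neutral control wells and 100% = median of IBMX positive control wells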
iPSC survival up: enhancers of single-cell hiPSC survival, primary screen, ATPlite luminescence. 360,000 tested, 0.044% active. 100% = ROCK inhibitor wells, 0% = DMSO. survival enhancement, % at 20 µM; in the data active = survival enhancement above about 18%;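 note: cells exposed to compounds for 16 hours before the ATP read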
CendR NRP1 mod: modulators of CendR peptide binding to NRP-1, primary screen, biochemical, fluorescence polarization, uHTS. Neuropilin-1 (Homo sapiens), O14786. FAM-RPARPAR peptide binding to NRP-1. inhibition, % at 25 µM. 360,000 tested, 0.85% active. AID 602438, 2012;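 active = inhibition or corrected inhibition above about 18%, plus a signal ratio from 0.5 to 1.5, limit read from the data, passing the limit was not always enough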
Target sequence (O14786 whole entry, looked up): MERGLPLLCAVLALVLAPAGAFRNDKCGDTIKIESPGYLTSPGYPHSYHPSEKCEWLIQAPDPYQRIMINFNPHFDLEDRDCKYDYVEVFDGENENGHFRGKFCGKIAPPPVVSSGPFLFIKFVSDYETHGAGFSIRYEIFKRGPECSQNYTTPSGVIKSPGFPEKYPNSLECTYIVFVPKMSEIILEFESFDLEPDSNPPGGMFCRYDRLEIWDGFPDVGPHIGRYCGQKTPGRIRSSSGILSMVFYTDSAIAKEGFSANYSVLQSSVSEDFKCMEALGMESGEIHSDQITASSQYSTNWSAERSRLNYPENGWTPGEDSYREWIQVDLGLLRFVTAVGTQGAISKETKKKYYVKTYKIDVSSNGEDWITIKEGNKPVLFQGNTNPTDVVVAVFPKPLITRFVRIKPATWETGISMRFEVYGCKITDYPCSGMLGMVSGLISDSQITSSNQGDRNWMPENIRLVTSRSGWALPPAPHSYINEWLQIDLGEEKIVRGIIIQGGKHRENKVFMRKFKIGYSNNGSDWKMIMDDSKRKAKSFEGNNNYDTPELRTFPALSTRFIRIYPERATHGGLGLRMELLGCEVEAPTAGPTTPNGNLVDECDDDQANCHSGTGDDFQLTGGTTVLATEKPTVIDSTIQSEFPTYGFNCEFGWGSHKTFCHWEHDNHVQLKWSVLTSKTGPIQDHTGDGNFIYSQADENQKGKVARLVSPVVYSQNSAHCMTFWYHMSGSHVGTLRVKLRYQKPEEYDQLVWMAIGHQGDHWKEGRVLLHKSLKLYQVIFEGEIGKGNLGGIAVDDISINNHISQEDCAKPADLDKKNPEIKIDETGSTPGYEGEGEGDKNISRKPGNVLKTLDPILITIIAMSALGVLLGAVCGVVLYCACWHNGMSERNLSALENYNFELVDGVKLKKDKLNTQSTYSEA
ABCB6 inh 2: ABCB6 transporter inhibitors, primary screen, K562-ABCB6 cells, flow cytometry, MLPCN library | ATP-binding cassette sub-family B member 6 (Homo sapiens), Q9NP58 | K562-ABCB6 porphyrin accumulation, 1 h; stronger effect = lower value | fluorescence ratio to DMSO, % at 10 µM | 360,000 tested, 0.19% active | AID 602162, 2011;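 active = fluorescence ratio to DMSO below 75%, the collection mean minus 3 SD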;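 note: signal is porphyrin accumulated inside mitochondria; 100% equals median channel fluorescence of DMSO control wells; lower ratio means ABCB6 inhibition with less porphyrin fluorescence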
Numbers without * were called inactive; / = not tested or not shown.

SMILES | ARNT TACC3 PPI | GSIS activator | iPSC survival up | CendR NRP1 mod | ABCB6 inh 2
CC(=O)Nc1ccc2nc(-c3cccn3C)[nH]c2c1 | -3 | -10 | 0 | 2 | 99
CC1CCC/C(=C\Nc2ccc(O)cc2)C1=O (centres undefined) | 21* | / | 2 | 3 | 104
CCOC(=O)c1cnc2ccc(Cl)cc2c1Nc1ccc(S(=O)(=O)Nc2ncccn2)cc1 | 21 | 40* | 2 | -25 | 101
C/C=C/c1ccc([C@@H]2[C@@H](CO)N(CCC(F)(F)F)C23CN(C(C)=O)C3)cc1 | / | 10 | / | / | /
O=C(CSc1nnc(-c2ccc(Cl)cc2)n1-c1ccc(Cl)cc1)N/N=C/c1ccco1 | -7 | -17 | 2 | -10 | 118
CN1c2ccc(-c3ccc(F)cc3)cc2[C@H]2[C@H](CCN2C(=O)c2ccc(F)cc2)[C@@H]1CO | / | -42 | / | / | /
O=C(Nc1ccc(Cl)c(Cl)c1)Nc1nc(-c2ccccc2)cs1 | -5 | 166* | 7 | 2 | 99
O=C(NCc1ccccc1)C1=C[C@H](C2CCCCC2)C[C@H](OCc2ccc(CO)cc2)O1 | -2 | -24 | 0 | 18* | 93
C[C@@H]1CN([C@H](C)CO)C(=O)c2cc(-c3cccnc3)cnc2O[C@@H]1CN(C)C(=O)C1CCC1 | -2 | 15 | / | / | /
O=C(Nc1ccccc1N1CCOCC1)C1=NN(c2ccccc2)C(=O)CC1 | 6 | 50* | 0 | -6 | 94
COCC(=O)N(C)C[C@@H]1Oc2cc(C3=CCCC3)ccc2S(=O)(=O)N([C@@H](C)CO)C[C@@H]1C | 10 | 23 | / | / | /
CC1(C)S[C@@H]2C(C(=O)OCc3ccccc3)NC(=O)N2C1C(=O)OCc1ccccc1 (some centres undefined) | -3 | 0 | -3 | 34* | 98
O=c1c2[nH]c3ccc(Br)cc3c2ncn1CCCn1ccnc1 | 79* | / | 0 | 10 | 104
COCCN1C[C@@H](CO)O[C@@H](n2cnc3c(N(C)C(C)C)ncnc32)C1 | / | 44 | 5 | 24* | 101
C[C@@H]1CN([C@@H](C)CO)C(=O)Cc2cc(NC(=O)Nc3ccc(F)cc3)ccc2O[C@H]1CN(C)C(=O)Nc1ccccc1 | 1 | -4 | / | / | /
C/C(Cl)=C/CSc1nn2c(=O)c3ccccc3nc2s1 | 21 | 3 | -3 | 26* | 83
Cc1ccc(C)c(-n2c(SCC(=O)N3CCC(C(=O)O)CC3)nnc2-c2cccc(Cl)c2)c1 | 0 | -3 | 1 | 27* | 98
Oc1ccc2[nH]cnc2c1CN1CCCCC1 | 7 | / | 0 | 25* | 119
CN(Cc1ccccc1)c1nc2c(c(=O)[nH]c(=O)n2C)n1C | -12 | / | -2 | 4 | 91
COc1ccc(-c2nc(CCNC(=O)c3ccco3)cs2)cc1OC | -8 | 89* | 1 | -4 | 95
CCCC(=O)N1CCC2(CC1)CN(C(=O)CN1CCOCC1)[C@@H](CO)c1c2c2ccc(OC)cc2n1C | / | -9 | / | / | /
CCOc1cc2c(C#N)c(N3CCCC3)nc(N)c2c(N)n1 | 1 | 0 | 1 | 4 | 97
O=C(Cc1ccccn1)NCC[C@@H]1CC[C@H](NC(=O)c2ccccc2F)[C@@H](CO)O1 | 19 | 3 | / | / | /
Cc1noc(C)c1NC(=O)N[C@H]1CC[C@H](CCNC(=O)C2CC2)O[C@@H]1CO | -1 | 10 | / | / | /
O=C(NCc1ccccn1)Nc1ccc(Cl)cc1Cl | 10 | 20 | 0 | 9 | 93
SMILES | ARNT TACC3 PPI | GSIS activator | iPSC survival up | CendR NRP1 mod | ABCB6 inh 2
CCOC(=O)C(C)Sc1nc2ccccc2c(=O)n1CC (centres undefined) | 0 | / | 6 | 42* | 91
COc1cc(/C=C2/C(=O)N(c3ccc(C(=O)O)cc3)N=C2C)cc(OC)c1O | 12* | 9 | 0 | -75 | 100
CO[C@H]1CN(C)C(=O)c2cc(NS(=O)(=O)CC(F)(F)F)ccc2OC[C@@H](C)N(Cc2cccnc2)C[C@@H]1C | -4 | 3 | / | / | /
O=C(C[C@H]1C/C=C\C[C@H](Cc2ccc(F)cc2)C(=O)O[C@@H](c2ccccc2)CNC1=O)NCCO | -2 | 2 | 0 | 22* | 100
CC(Oc1ccccc1Cl)C(=O)Nc1ccc(S(=O)(=O)Nc2nccs2)cc1 (centres undefined) | 6 | 87* | 0 | -8 | 97
Oc1ccc(-c2nccc(-c3ccc(Cl)cc3Cl)n2)cc1 | -2 | 0 | -1 | 40* | 94
CC(C)N1C(=O)CCC1C(=O)N1CCCc2ccccc21 (centres undefined) | 13* | -7 | -2 | 8 | 98
O=C(CCc1ccccc1)NNC(=O)COc1ccccc1Cl | -3 | 137* | 0 | -5 | 97
CN1/C(=C/C(=S)NC(=O)C2(C)CC2(Cl)Cl)C(C)(C)c2ccccc21 (centres undefined) | 48* | -58 | 0 | -29 | 250
Cc1ccc(OCC(=O)NNC(=O)CCC(=O)Nc2ccc(C)cc2C)cc1 | -7 | 57* | -1 | 3 | 104
C[C@@H]1CN([C@@H](C)CO)C(=O)c2cccc(NC(=O)C3CCOCC3)c2O[C@@H]1CN(C)Cc1ccc(C(=O)Nc2ccccc2N)cc1 | / | 38 | / | / | /
CC(C)COC(=O)C(N)C(C(=O)OCC(C)C)c1ccccc1 (centres undefined) | 1 | / | 0 | 30* | 92
CCOc1ccc(S(=O)(=O)N2CCOCC2)cc1NC(=O)C1=COCCO1 | 3 | 41* | 0 | -7 | 101
OCC[C@H]1C[C@H](O)[C@@H](O)[C@@]2(OCc3ccccc32)O1 | 1 | 10 | -1 | 15 | 99
COc1ccc(Cn2c3ccc(OC)cc3c3nc4ccccc4nc32)cc1 | -3 | 57 | -3 | 49* | 127
CC(C)NC(=O)OC[C@H]1O[C@H](C#Cc2ccc(C(C)(C)C)cc2)C=C[C@H]1O | / | 64* | / | / | /
CCOCCCNC(=O)/C(C#N)=C/c1ccc([N+](=O)[O-])o1 | -7 | -3 | 29* | -51 | 144
Cc1ccc(S(=O)(=O)N2CC[C@@H]3[C@H]2c2cc(C#Cc4cccnc4)ccc2N(C)[C@H]3CO)cc1 | 41 | 13 | / | / | /
O=C(c1ccc(F)cc1)N1CC(=O)N2[C@H](CO)[C@@H](c3ccc(C#CC4CCCCC4)cc3)[C@@H]2C1 | / | 24 | / | / | /
O=C(N/N=C/c1ccccc1)c1ccco1 | -1 | 3 | 0 | 2 | 108
CCOCCCNC(=S)N(CCCN(C)C)Cc1cc2cc3c(cc2[nH]c1=O)OCCO3 | 27* | / | 1 | -3 | 96
Cc1ccccc1S(=O)(=O)N1CCCCN2[C@H](CO)[C@H](c3ccc(-c4ccccc4)cc3)[C@H]2C1 | 7 | / | / | / | /
Oc1cccc(C(O)CNCc2ccc(-c3ccccc3)cc2)c1 (centres undefined) | 11 | 9 | 0 | 28* | 90
CCOC(=O)N1CCN(c2nc(-c3cccs3)nc3ccccc23)CC1 | 7 | 3 | 0 | -2 | 98
Cc1ccc(-n2c(C)cc(/C=N/NC(N)=S)c2C)cc1 | -3 | -22 | -1 | 4 | 93
COc1ccc2c3c(n(C)c2c1)[C@@H](CO)N(CC1CC1)CC31CCN(S(=O)(=O)c2cn(C)cn2)CC1 | / | -7 | / | / | /
COc1ccc2nc(/N=C/c3c(C)[nH]n(-c4ccc(C)cc4C)c3=O)sc2c1 | 66* | -3 | -3 | -53 | 95
